# Measurements: PMC7862700, “An all-to-all approach to the identification of sequence-specific readers for epigenetic DNA modifications on cytosine”
# Columns and labels:
# Test in all cases: DAPPL (digital affinity profiling via proximity ligation, sequencing); 10 mM Tris-HCl pH 7.5, 50 mM NaCl, 1 mM DTT, 4% glycerol, room temperature, 30 min; GST-TFs on glutathione beads, 16-mer random dsDNA library, 0.1% formaldehyde crosslink after washing; high values mean tight binding
# FEV = target: T1, FEV (Homo sapiens, UniProt Q99581 1-238); settings: protein: recombinant; tags: N-terminal GST; dsDNA, one strand shown
# T1 sequence: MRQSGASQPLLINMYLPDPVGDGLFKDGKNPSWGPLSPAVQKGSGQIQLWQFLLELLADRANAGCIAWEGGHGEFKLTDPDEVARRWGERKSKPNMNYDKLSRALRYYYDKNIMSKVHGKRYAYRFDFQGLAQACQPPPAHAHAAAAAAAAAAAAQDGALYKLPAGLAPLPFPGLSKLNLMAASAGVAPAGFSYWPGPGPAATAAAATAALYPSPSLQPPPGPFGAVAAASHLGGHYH
# Outline: (§1)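 Binding signal is each hexamer's read frequency for a factor divided by its frequency in the tag-only sample. The factors were GST-fused human transcription factors from yeast, captured on glutathione beads, DNA-barcoded and pooled with that sample. Pools were incubated with 200 nmole of a random double-stranded 16-mer DNA library in Tris/NaCl/DTT/glycerol buffer at room temperature for 30 min, then washed, crosslinked with 0.1% formaldehyde, proximity-ligated with BsaI/T4 ligase (1 h, 37 °C), PCR-amplified and sequenced on an Illumina NextSeq500.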
# ETV5 = ETV5 (Homo sapiens, UniProt P41161 1-510); settings: protein: recombinant; tags: N-terminal GST; dsDNA, one strand shown
# Chain of ETV5 (P41161 whole entry): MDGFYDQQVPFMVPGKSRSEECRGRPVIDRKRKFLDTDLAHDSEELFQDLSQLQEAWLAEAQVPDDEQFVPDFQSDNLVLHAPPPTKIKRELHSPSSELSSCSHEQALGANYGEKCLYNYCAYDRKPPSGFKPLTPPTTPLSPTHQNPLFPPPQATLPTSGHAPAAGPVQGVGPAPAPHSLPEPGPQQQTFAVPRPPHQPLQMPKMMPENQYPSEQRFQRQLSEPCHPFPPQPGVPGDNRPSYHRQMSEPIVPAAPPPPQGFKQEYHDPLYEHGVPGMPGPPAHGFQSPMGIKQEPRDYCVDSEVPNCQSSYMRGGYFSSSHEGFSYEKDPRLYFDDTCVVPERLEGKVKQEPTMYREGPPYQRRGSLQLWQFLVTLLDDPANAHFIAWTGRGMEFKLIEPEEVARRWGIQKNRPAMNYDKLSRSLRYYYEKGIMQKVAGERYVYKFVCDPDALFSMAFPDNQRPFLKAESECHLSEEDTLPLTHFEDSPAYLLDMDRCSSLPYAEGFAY
# Outline: as §1
# HSF1 = HSF1 (Homo sapiens, UniProt Q00613 1-529); settings: protein: recombinant; tags: N-terminal GST; chain copies: 3; dsDNA, one strand shown
# Chain of HSF1 (Q00613 whole entry): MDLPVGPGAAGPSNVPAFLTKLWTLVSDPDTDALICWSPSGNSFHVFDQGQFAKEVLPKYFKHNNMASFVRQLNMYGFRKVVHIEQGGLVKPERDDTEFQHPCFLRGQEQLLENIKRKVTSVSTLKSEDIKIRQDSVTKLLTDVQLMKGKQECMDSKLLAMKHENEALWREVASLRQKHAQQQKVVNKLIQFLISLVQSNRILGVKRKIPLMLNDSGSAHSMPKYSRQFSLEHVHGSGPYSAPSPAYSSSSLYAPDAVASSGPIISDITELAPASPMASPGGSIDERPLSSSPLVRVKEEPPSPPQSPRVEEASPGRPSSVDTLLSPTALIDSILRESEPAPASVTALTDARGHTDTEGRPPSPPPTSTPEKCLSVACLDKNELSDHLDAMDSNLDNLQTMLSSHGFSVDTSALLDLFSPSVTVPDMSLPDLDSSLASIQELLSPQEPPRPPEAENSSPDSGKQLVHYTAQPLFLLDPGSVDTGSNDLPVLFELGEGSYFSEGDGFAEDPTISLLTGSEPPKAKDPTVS
# Outline: as §1
# SPIC = target: T2, SPIC (Homo sapiens, UniProt Q8N5J4 1-248); settings: protein: recombinant; tags: N-terminal GST; dsDNA, one strand shown
# T2 sequence: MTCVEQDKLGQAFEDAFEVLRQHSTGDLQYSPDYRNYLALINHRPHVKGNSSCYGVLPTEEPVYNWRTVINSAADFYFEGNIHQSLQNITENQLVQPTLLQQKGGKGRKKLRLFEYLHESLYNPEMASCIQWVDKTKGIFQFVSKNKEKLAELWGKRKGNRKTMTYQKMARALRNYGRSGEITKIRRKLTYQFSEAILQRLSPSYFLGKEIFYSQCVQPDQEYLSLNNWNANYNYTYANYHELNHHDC
# Outline: as §1
# ELF4 = ELF4 (Homo sapiens, UniProt Q99607 1-663); settings: protein: recombinant; tags: N-terminal GST; dsDNA, one strand shown
# Chain of ELF4 (Q99607 whole entry): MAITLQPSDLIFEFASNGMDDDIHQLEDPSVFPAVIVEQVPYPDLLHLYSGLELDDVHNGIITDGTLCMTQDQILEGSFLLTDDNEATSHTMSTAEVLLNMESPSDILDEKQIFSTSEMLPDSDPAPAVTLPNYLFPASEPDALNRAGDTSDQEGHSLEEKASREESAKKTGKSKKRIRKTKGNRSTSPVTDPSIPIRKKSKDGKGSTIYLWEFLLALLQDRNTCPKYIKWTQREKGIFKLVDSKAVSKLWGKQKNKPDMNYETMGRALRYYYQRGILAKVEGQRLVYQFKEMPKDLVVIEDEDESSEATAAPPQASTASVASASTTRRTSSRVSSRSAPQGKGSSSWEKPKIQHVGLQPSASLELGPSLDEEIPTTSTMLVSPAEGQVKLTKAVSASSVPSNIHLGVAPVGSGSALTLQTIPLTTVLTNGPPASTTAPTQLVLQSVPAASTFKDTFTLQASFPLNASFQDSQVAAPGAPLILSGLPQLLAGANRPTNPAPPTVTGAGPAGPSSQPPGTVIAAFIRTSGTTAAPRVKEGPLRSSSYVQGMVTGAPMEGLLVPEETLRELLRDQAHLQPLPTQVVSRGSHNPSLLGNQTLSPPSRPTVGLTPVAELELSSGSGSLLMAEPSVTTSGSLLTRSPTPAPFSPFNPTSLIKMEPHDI
# Outline: as §1
# ELK4 = target: T3, ELK4 (Homo sapiens, UniProt P28324-2 1-405); settings: protein: recombinant; tags: N-terminal GST; dsDNA, one strand shown
# T3 sequence: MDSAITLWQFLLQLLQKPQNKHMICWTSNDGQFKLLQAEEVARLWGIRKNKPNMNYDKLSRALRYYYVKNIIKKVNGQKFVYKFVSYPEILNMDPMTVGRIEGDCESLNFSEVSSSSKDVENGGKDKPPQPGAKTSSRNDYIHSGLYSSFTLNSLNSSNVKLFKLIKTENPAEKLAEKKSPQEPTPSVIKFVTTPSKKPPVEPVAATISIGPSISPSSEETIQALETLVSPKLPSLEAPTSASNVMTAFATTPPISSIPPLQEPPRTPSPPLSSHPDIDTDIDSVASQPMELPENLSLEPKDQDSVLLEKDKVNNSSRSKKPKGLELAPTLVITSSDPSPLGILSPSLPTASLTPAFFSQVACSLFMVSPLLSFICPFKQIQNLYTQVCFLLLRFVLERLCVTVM
# Outline: as §1
# ETV2 = target: T4, ETV2 (Homo sapiens, UniProt O00321 1-342); settings: protein: recombinant; tags: N-terminal GST; dsDNA, one strand shown
# T4 sequence: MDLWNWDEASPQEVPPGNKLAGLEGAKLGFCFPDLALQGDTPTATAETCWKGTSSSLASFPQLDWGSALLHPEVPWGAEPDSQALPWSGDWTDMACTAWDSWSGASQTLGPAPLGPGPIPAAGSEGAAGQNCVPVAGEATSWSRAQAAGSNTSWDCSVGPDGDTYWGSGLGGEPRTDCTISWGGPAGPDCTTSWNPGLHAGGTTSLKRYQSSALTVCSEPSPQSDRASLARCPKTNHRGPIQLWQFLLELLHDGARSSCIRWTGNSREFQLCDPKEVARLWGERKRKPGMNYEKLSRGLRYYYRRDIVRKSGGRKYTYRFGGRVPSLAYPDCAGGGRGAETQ
# Outline: as §1
# ELF3 = target: T5, ELF3 (Homo sapiens, UniProt P78545 1-371); settings: protein: recombinant; tags: N-terminal GST; dsDNA, one strand shown
# T5 sequence: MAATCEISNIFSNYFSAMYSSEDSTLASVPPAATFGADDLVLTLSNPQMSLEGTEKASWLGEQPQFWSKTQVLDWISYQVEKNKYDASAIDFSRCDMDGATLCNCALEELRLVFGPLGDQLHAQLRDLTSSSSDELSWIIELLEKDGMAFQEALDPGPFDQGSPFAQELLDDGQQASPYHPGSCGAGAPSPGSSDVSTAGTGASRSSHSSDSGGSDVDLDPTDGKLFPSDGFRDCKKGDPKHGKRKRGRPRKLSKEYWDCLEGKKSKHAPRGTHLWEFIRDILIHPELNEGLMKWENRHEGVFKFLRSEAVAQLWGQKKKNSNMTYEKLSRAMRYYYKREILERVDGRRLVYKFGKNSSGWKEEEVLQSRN
# Outline: as §1
# CRX = CRX (Homo sapiens, UniProt O43186 1-299); settings: protein: recombinant; tags: N-terminal GST; dsDNA, one strand shown
# Chain of CRX (O43186 whole entry): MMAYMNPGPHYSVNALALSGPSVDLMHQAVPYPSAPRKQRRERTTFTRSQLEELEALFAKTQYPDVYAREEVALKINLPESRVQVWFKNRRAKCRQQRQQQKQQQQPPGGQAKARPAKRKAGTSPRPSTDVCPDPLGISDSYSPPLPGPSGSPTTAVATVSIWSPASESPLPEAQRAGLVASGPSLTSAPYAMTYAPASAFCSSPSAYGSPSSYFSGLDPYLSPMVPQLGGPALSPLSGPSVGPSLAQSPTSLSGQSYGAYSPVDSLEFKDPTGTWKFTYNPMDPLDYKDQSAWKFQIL
# Outline: as §1
# ETV1 = ETV1 (Homo sapiens, UniProt P50549 1-477); settings: protein: recombinant; tags: N-terminal GST; dsDNA, one strand shown
# Chain of ETV1 (P50549 whole entry): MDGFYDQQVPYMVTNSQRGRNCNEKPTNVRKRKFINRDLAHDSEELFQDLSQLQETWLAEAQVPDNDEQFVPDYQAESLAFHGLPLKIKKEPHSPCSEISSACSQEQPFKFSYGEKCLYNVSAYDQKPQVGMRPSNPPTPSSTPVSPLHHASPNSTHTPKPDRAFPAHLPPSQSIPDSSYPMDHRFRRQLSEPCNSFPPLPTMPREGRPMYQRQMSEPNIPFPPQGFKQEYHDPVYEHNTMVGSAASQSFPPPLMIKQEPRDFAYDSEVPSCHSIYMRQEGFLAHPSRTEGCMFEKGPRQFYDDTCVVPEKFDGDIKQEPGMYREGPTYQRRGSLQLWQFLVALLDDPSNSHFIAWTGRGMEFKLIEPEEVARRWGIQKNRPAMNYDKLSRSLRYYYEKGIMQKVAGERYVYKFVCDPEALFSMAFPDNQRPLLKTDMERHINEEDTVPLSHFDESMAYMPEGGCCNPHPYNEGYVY
# Outline: as §1
# ERF = target: T6, ERF (Homo sapiens, UniProt P50548 1-548); settings: protein: recombinant; tags: N-terminal GST; dsDNA, one strand shown
# T6 sequence: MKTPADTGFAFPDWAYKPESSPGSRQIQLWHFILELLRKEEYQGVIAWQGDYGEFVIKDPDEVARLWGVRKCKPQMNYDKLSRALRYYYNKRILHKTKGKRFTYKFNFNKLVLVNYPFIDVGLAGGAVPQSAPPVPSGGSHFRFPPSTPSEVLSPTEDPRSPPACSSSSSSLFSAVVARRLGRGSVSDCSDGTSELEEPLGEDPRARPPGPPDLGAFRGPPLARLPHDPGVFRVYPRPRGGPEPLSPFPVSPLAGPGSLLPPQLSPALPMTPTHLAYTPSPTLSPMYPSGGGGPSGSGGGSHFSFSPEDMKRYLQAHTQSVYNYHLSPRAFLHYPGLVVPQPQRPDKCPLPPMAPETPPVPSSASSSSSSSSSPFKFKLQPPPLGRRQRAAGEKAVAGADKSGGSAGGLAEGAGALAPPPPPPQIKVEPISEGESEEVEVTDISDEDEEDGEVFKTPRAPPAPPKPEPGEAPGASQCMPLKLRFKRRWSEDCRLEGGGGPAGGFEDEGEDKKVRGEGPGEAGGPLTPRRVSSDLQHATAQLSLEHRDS
# Outline: as §1
# ETV3L = target: T7, ETV3L (Homo sapiens, UniProt Q6ZN32 1-361); settings: protein: recombinant; tags: N-terminal GST; dsDNA, one strand shown
# T7 sequence: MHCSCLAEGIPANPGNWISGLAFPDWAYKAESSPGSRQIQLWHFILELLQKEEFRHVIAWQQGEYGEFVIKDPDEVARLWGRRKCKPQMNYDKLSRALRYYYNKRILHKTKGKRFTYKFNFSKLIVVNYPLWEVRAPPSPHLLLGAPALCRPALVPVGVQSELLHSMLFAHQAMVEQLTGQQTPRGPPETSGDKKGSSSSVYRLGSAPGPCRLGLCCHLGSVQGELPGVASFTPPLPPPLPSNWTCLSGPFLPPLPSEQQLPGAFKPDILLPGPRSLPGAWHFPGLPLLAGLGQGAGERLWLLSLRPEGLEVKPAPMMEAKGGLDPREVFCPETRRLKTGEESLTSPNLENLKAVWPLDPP
# Outline: as §1
# ETS2 = target: T8, ETS2 (Homo sapiens, UniProt P15036 1-469); settings: protein: recombinant; tags: N-terminal GST; dsDNA, one strand shown
# T8 sequence: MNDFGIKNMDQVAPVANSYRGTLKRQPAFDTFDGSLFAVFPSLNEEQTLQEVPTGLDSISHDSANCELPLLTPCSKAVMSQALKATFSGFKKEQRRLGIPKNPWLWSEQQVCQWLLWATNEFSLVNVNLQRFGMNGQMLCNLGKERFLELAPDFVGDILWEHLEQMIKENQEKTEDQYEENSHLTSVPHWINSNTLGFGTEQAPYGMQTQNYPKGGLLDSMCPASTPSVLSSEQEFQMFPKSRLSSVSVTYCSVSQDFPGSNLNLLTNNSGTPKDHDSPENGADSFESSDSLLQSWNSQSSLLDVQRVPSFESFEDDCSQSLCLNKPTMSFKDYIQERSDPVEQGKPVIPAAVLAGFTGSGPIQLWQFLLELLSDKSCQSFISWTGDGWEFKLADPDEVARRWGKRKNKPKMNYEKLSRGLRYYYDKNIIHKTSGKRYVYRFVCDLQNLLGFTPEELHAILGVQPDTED
# Outline: as §1
# SPDEF = target: T9, SPDEF (Homo sapiens, UniProt O95238 1-335); settings: protein: recombinant; tags: N-terminal GST; dsDNA, one strand shown
# T9 sequence: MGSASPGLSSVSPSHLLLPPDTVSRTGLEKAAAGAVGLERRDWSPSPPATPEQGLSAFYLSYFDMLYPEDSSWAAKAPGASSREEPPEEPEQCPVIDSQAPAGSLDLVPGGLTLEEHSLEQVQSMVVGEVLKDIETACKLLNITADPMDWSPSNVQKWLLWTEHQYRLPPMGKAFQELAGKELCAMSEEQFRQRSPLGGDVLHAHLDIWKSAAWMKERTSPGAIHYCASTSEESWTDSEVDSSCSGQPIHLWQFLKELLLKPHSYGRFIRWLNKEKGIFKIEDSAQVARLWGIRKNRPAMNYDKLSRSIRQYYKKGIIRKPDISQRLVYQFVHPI
# Outline: as §1
# ETV7 = target: T10, ETV7 (Homo sapiens, UniProt Q9Y603 1-341); settings: protein: recombinant; tags: N-terminal GST; dsDNA, one strand shown
# T10 sequence: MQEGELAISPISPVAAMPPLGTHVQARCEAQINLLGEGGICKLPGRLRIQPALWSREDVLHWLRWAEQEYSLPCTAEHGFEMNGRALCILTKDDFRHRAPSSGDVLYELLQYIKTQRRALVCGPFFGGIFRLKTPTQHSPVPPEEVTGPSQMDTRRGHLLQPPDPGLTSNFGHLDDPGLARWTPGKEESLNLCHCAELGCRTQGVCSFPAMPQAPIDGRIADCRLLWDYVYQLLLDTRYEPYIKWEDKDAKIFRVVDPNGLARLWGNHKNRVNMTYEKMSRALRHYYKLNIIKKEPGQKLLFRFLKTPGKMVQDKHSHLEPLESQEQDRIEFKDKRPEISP
# Outline: as §1
# ELF5 = target: T11, ELF5 (Homo sapiens, UniProt Q9UKW6-2 1-255); settings: protein: recombinant; tags: N-terminal GST; dsDNA, one strand shown
# T11 sequence: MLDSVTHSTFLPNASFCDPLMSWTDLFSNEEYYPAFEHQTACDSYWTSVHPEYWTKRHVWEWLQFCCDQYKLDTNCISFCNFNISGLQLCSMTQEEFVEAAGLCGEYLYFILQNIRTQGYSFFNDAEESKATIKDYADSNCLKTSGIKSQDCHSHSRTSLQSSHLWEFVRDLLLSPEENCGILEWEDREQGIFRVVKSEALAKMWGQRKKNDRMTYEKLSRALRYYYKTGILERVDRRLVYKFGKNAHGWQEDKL
# Outline: as §1
# ETV3 = target: T12, ETV3 (Homo sapiens, UniProt P41162-2 1-143); settings: protein: recombinant; tags: N-terminal GST; dsDNA, one strand shown
# T12 sequence: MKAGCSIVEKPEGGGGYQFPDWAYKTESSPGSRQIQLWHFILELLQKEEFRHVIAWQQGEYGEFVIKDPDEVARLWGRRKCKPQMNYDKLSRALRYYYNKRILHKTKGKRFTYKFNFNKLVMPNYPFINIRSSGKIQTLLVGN
# Outline: as §1
# ETV6 = ETV6 (Homo sapiens, UniProt P41212 1-452); settings: protein: recombinant; tags: N-terminal GST; dsDNA, one strand shown
# Chain of ETV6 (P41212 whole entry): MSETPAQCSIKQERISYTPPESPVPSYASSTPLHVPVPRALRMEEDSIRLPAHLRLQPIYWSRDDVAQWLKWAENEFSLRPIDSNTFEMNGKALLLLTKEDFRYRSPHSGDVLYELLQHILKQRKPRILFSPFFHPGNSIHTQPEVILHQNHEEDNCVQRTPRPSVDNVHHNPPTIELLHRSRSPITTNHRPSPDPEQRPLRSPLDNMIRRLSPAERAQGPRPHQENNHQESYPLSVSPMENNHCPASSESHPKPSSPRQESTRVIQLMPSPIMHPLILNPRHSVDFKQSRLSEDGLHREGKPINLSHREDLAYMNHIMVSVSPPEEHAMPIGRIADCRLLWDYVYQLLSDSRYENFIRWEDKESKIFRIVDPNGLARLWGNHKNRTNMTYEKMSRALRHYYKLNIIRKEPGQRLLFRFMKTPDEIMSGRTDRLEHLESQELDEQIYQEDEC
# Outline: as §1
sequence,measurement,setting,value
ATTCCC,binding signal,FEV,"1.42 fold enrichment (6-mer frequency, TF over GST control)"
same,binding signal,ETV5,"1.44 fold enrichment (6-mer frequency, TF over GST control)"
same,binding signal,HSF1,"1.61 fold enrichment (6-mer frequency, TF over GST control)"
same,binding signal,SPIC,"1.41 fold enrichment (6-mer frequency, TF over GST control)"
same,binding signal,ELF4,"1.47 fold enrichment (6-mer frequency, TF over GST control)"
same,binding signal,ELK4,"1.24 fold enrichment (6-mer frequency, TF over GST control)"
same,binding signal,ETV2,"1.42 fold enrichment (6-mer frequency, TF over GST control)"
same,binding signal,ELF3,"1.35 fold enrichment (6-mer frequency, TF over GST control)"
same,binding signal,CRX,"1.57 fold enrichment (6-mer frequency, TF over GST control)"
same,binding signal,ETV1,"1.4 fold enrichment (6-mer frequency, TF over GST control)"
same,binding signal,ERF,"1.28 fold enrichment (6-mer frequency, TF over GST control)"
same,binding signal,ETV3L,"1.53 fold enrichment (6-mer frequency, TF over GST control)"
same,binding signal,ETS2,"1.25 fold enrichment (6-mer frequency, TF over GST control)"
same,binding signal,SPDEF,"1.37 fold enrichment (6-mer frequency, TF over GST control)"
same,binding signal,ETV7,"1.29 fold enrichment (6-mer frequency, TF over GST control)"
same,binding signal,ELF5,"1.5 fold enrichment (6-mer frequency, TF over GST control)"
same,binding signal,ETV3,"1.51 fold enrichment (6-mer frequency, TF over GST control)"
same,binding signal,ETV6,"1.38 fold enrichment (6-mer frequency, TF over GST control)"
